Molecules are shown by their SMILES. Records with an inconclusive call do not appear. Where a call stands in place of a potency, no number is given. Unmarked numbers belong to inactive results. The source made the active and inactive calls. The call rests on the fitted dose curve; in most records, active means well fitted activation curve with a large enough effect in the repeat runs; inconclusive means weak or mixed curves; inactive means flat fitted curve, though single readings scatter.
Potency means the concentration at half of the fitted maximal effect.

The test is described as follows: A CellTox Green Cytotoxicity Assay to monitor cytotoxicity in HepG2 cells - 8 hour (AID 1224890). Further: nearly all actives have a fitted effect of over 45% in size. As to conditions: CellTox Green fluorescence; series mostly up to 76.8 µM. The source says:
National Center for Advancing Translational Sciences [NCATS]
NIH Chemical Genomics Center [NCGC]
U.S. Environmental Protection Agency [EPA]
National Institutes of Environmental Health Sciences [NIEHS]
National Toxicology Program [NTP]
Cell-based models are critical for drug discovery. Determining the natural cytotoxic effects resulting from test compounds is an essential research activity. A CellTox Green Cytotoxicity Assay to monitor cytotoxicity in real time of continues cell culture during 40 hours of the compound treatment was used to screen Tox21 10K library compounds in HepG2 cells. CellTox Green Cytotoxicity Assay is a nonlytic, homogeneous, biofluorescent method to measure cytotoxicity in cell culture after experimental manipulation. The assay system uses a proprietary asymmetric cyanine dye that is excluded from viable cells but preferentially stains the dead cell's DNA. […] Viable cells produce no appreciable increases in fluorescence. Therefore, the fluorescence signal produced by the binding interaction with dead cell DNA is proportional to cytotoxicity.
The mixture of HepG2 cell suspension and reagents were dispensed at 600cells/6 ul/well in 1536-well tissue culture treated black solid bottom plates using a Multidrop dispenser. After the assay plates were incubated at a 37 C/5% CO2 incubator for 5 hours, 23 nL of compounds dissolved in DMSO, positive and negative controls was transferred to the assay plate by a pintool work station. The plates were incubated at 37 C for 40 hours. The fluorescence intensity were measured at 0h, 8h, 16h, 24h, 32h and 40h time points using ViewLux plate reader during compound treatment.
On to `COc1ccc(-n2nc(CCC(=O)N(C)O)cc2-c2ccc(Cl)cc2)cc1`, for which the Potency entry was “inactive”.

Consider `OCCCc1cccnc1`, for which the Potency entry was “inactive”.

For the compound `Cc1oc(-c2ccccc2)nc1CCOc1ccc(C[C@H](Nc2ccccc2C(=O)c2ccccc2)C(=O)O)cc1`, the Potency entry is “inactive”.

Take `COc1cc(C(=O)NS(=O)(=O)c2ccccc2C)ccc1Cc1cn(C)c2ccc(NC(=O)OC3CCCC3)cc12`: the Potency entry was “inactive”.

Regarding `CN1CN(C)CN(C)C1`, the Potency entry is “inactive”.

`CCCCCCCCCCCCCOP(=O)(O)O`: the Potency entry was “inactive”.

For `CCc1ccc(O)c(C(C)(C)C)c1`, the Potency was 43.6 µM (active).

With `CCCCCCC(C)OC(=O)COc1nc(F)c(Cl)c(N)c1Cl` (stereo not given), the Potency entry was “inactive”.

For `CCCCCCC(C)Nc1ccc(Nc2ccccc2)cc1` (stereo not given), the Potency entry is “inactive”.

Turning to `O=C(c1ccccc1)c1cc(Cl)ccc1O`, the Potency result is “inactive”.

Consider `S=C(SSSSSSC(=S)N1CCCCC1)N1CCCCC1`, for which the cytotoxicity increase was -7.66% [at 15.8 µM].

Take `COc1cccc(OC)c1O`: the Potency entry is “inactive”.

With `CCCCCCCCCCCCCC[n+]1ccccc1`, the Potency was 49 µM (active).

With `COC(=O)CC(C)CCC=C(C)C` (stereo not given), the Potency entry is “inactive”.

Take `CCN(CC)c1ccc(N)cc1`: the Potency result is “inactive”.

`C=C1C(C)(C)[C@@]2(Cl)C(Cl)[C@]1(Cl)C(Cl)(Cl)C2(Cl)Cl` (stereo not given in full): the Potency entry is “inactive”.

For the compound `Oc1cc2ccccc2cc1O`, the Potency result was “inactive”.

Consider `c1cc[nH]c1`, for which the Potency result is “inactive”.

Regarding `CCN(CC)CCCN(c1ccccc1)C1Cc2ccccc2C1`, the Potency result was “inactive”.

For the compound `CCOB(OCC)OCC`, the Potency entry was “inactive”.

`COc1cc(C(C)C)c2c(c1)S(=O)(=O)N(COc1cc(=O)n3cccc(OCCN4CCCCC4)c3n1)C2=O`: the cytotoxicity increase was 14.9% [at 15.8 µM].

For `O=C(O)CCCCCCC(=O)O`, the Potency entry was “inactive”.

Consider `Clc1cc(Cl)c(-c2c(Cl)c(Cl)cc(Cl)c2Cl)cc1Cl`, for which the Potency entry is “inactive”.

As for `CCC(=O)CC(C)CC` (stereo not given), the cytotoxicity increase was 2.33% [at 0.29 µM].

As for `CCCCCCOc1ccc(O)cc1`, the Potency was 24.5 µM (active).

For `O=Cc1ccc(F)cc1`, the Potency entry is “inactive”.

For the compound `COC(=O)CC#N`, the Potency entry was “inactive”.

For the compound `CC(C)(C)c1cc(CCC(=O)NCCCCCCNC(=O)CCc2cc(C(C)(C)C)c(O)c(C(C)(C)C)c2)cc(C(C)(C)C)c1O`, the Potency result is “inactive”.

For the compound `O=C(Nc1ccc(Cl)cc1)Nc1ccc(Cl)c(C(F)(F)F)c1`, the Potency entry was “inactive”.

On to `CCc1cccc(CC)c1N(COC)C(=O)CS(=O)(=O)O`, for which the Potency entry was “inactive”.

As for `CCCCCCCCCCCCCCCCCO`, the cytotoxicity increase is 1.25% [at 15.8 µM].

Consider `c1ccc(Sc2ccccc2)cc1`, for which the Potency entry is “inactive”.

With `CCCCN(CCCC)CCC(O)c1cc2c(Cl)cc(Cl)cc2c2cc(C(F)(F)F)ccc12` (stereo not given), the Potency result was “inactive”.

As to `Nc1ncnc2c1ncn2[C@@H]1O[C@H](COP(=O)(O)O)[C@@H](O)[C@H]1O`, the Potency result is “inactive”.

Turning to `C=CC(=C)CC/C=C(\C)CCC=C(C)C`, the cytotoxicity increase is 2.8% [at 15.8 µM].

With `C=CC/C=C/C/C=C/C/C=C/C`, the Potency entry was “inactive”.

As for `CCCCC(CC)COC(=O)c1ccc(O)cc1` (stereo not given), the Potency is 38.9 µM (active).

Turning to `CC(C)=CC1CC(C)CCO1` (stereo not given), the Potency entry is “inactive”.

Regarding `CCN(CC)c1cccc(C)c1`, the Potency entry is “inactive”.

`CCCCCCCC/C=C/CCCOC(C)=O`: the Potency result was “inactive”.
